# Test results published in PubChem BioAssay (Tox21).
# Values without a mark were called inactive. Inconclusive results are not listed. Entries that show only a call come without a potency. Calls of active or inactive are those of the source. Unless noted, calls follow the shape of the full dose curve.
# Key:
# [1] = biological target: Gonadotropin-releasing hormone receptor (Homo sapiens) (UniProt P30968); assay: Human gonadotropin-releasing hormone receptor (GnRHR) small molecule agonists, calcium flux assay in GnRHR-HEK293 cells (AID 1920063); also: nearly all actives have a fitted effect of over 35% in size
# Gonadotropin-releasing hormone receptor (Homo sapiens), sequence (P30968 whole entry, looked up): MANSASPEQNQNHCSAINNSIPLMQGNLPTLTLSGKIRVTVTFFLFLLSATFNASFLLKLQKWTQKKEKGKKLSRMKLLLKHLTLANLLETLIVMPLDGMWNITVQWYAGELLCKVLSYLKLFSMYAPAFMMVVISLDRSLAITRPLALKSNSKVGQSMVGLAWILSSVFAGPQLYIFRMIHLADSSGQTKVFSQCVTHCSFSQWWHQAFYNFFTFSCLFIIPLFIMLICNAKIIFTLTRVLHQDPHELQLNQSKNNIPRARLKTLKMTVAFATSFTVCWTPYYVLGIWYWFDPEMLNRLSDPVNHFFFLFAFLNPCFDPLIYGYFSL
# Summary of the method: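 HEK293 cells stably expressing human GnRHR were plated 18 h at 37 °C, loaded with calcium dye 1 h at 37 °C, then given compound in agonist mode; fluorescence (Ex/Em 480/540) read kinetically for 3 min at 1 s intervals.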
# [2] = biological target: KiSS-1 receptor (Homo sapiens) (UniProt Q969F8); assay: Human kisspeptin (KISS1R) small molecule agonists, calcium flux assay in KISS1R-HEK293 cells (AID 1920064; active = well fitted activation curve with a large enough effect in the repeat runs)
# KiSS-1 receptor (Homo sapiens), sequence (Q969F8 whole entry, looked up): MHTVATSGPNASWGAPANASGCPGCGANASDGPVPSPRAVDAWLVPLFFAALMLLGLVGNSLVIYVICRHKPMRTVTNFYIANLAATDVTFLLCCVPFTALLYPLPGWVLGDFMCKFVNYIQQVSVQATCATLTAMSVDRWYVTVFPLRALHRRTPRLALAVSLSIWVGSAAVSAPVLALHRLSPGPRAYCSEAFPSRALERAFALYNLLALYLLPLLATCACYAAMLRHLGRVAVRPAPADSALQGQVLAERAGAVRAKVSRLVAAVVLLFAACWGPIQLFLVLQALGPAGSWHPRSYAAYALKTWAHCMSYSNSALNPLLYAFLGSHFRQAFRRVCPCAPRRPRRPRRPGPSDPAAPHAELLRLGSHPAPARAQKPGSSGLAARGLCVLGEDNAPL
# Summary of the method: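 HEK293 cells stably expressing human KISS1R were plated 18 h at 37 °C, loaded with calcium dye for 1 h at 37 °C, then given compound by pin tool. Fluorescence (Ex/Em 480/540) was read kinetically for 3 min.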
# [3] = G protein-coupled receptor (GPCR) small molecule agonists, calcium flux assay: HEK293 wild type cell line counter screen (AID 1920065)
# Summary of the method: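 Cells were plated and cultured 18 h at 37 C/5% CO2, then loaded with calcium dye for 1 h at 37 C. Compounds in DMSO were pin-transferred in agonist mode, and fluorescence (Ex/Em 480/540) was read kinetically for 3 min at 1 s intervals.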
# [4] = p53 small molecule agonists, cell-based qHTS assay with human liver microsomes (AID 1963577);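 also: p53 response element beta-lactamase reporter cells with liver microsomes plus NADPH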
# Summary of the method: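 Metabolically competent format: test substances, human liver microsomes and NADPH (both 0.5 mg/mL final) incubated with p53RE-bla cells 16 h at 37 C. Beta-lactamase reporter signal then quantified by fluorescence.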
# [5] = p53 small molecule agonists, cell-based qHTS assay with rat liver microsomes (AID 1963578)
# Summary of the method: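 Each plate received p53RE-bla cells, then compound, then rat liver microsomes and NADPH (both 0.5 mg/mL final). Plates were held 16 h at 37 C, and beta-lactamase activity was detected with LiveBLAzer over 2 h.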
# [6] = p53 small molecule agonists, cell-based qHTS assay with human liver microsomes: qHTS cell viability counter screen (AID 1963579); also: nearly all actives have a fitted effect of over 45% in size
# Summary of the method: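 Tox21 library compounds, delivered from DMSO stocks, were tested on p53RE-bla cells together with 0.5 mg/mL human liver microsomes and 0.5 mg/mL NADPH (final) over 16 h at 37 C; CellTiter-Glo luminescence served as the cytotoxicity measure.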
# [7] = p53 small molecule agonists, cell-based qHTS assay with rat liver microsomes: qHTS cell viability counter screen (AID 1963580); also: nearly all actives have a fitted effect of over 45% in size
# Summary of the method: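 p53RE-bla HCT-116 cells were exposed 16 h at 37 C to compounds with rat liver microsomes (0.5 mg/mL) and NADPH (0.5 mg/mL). Viability was measured in the same wells as ATP content by CellTiter-Glo luminescence.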
# [8] = p53 small molecule agonists, cell-based qHTS assay: qHTS cell viability counter screen (AID 1963581); also: nearly all actives have a fitted effect of over 45% in size; also: potency is read from the fitted curve at half-maximal effect
# Summary of the method: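 p53RE-bla HCT-116 cells were exposed to compounds for 16 h at 37 C; after the beta-lactamase FRET read in the same wells, CellTiter-Glo was added and luminescence (intracellular ATP) read after 30 min at room temperature.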
# [9] = p53 small molecule agonists, cell-based qHTS assay (AID 1963582; active = well fitted activation curve with a large enough effect in the signal ratio in the repeat runs, not every such curve was filed as active; the % refers to the signal ratio; also: potency is read from the fitted curve at half-maximal effect)
# Summary of the method: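 p53RE-bla beta-lactamase reporter cells rested 5 h at 37 C/5% CO2, then received compounds in DMSO by pin transfer and were incubated 16 h at 37 C. LiveBLAzer B/G FRET substrate was loaded for 2 h at room temperature before fluorescence reading.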
# [10] = biological target: 5-hydroxytryptamine receptor 2A (Homo sapiens) (UniProt P28223); assay: 5-hydroxytryptamine receptor 2A (HTR2A) small molecule antagonists, cell-based qHTS assay (AID 1963586); also: nearly all actives have a fitted effect of over 45% in size; also: potency is read from the fitted curve at half-maximal effect
# 5-hydroxytryptamine receptor 2A (Homo sapiens), sequence (P28223 whole entry, looked up): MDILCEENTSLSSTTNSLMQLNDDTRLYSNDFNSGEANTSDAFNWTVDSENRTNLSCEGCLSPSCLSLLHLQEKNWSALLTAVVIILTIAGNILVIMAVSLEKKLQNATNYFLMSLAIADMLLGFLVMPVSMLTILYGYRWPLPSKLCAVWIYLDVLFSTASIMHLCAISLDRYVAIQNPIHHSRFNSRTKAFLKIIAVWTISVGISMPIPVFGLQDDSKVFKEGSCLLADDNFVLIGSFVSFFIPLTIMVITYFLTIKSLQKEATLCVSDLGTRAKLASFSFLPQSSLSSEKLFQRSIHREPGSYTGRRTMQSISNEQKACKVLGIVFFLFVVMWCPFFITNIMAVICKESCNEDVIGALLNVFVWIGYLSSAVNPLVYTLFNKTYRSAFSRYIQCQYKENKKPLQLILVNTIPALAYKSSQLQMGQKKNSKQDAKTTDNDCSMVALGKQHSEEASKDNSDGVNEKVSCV
# Summary of the method: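 Antagonist-mode intracellular calcium assay: DOI (4 nM) added after 5 min compound pre-incubation at room temperature to dye-loaded HTR2A-CHO cells. Fluorescence followed for 3 min, sampled every second.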
# [11] = biological target: Muscarinic acetylcholine receptor M1 (Homo sapiens) (UniProt P11229); assay: Cholinergic receptor muscarinic 1 (CHRM1) small molecule antagonists, cell-based qHTS assay (AID 1963588); also: nearly all actives have a fitted effect of over 40% in size; also: potency is read from the fitted curve at half-maximal effect
# Muscarinic acetylcholine receptor M1 (Homo sapiens), sequence (P11229 whole entry, looked up): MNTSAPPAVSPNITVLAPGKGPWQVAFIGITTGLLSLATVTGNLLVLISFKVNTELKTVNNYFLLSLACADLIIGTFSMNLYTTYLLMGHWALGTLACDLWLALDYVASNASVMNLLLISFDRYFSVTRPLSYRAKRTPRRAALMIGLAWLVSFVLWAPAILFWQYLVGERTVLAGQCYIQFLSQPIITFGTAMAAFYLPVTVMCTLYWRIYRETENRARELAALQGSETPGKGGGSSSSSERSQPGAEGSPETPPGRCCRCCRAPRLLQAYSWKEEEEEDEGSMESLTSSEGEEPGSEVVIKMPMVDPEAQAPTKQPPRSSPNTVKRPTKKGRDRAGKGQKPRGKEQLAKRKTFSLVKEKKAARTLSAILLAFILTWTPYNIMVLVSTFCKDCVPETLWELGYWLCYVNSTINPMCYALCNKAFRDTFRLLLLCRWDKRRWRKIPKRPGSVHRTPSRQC
# Summary of the method: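 CHRM1-CHO calcium-flux assay, antagonist mode. Cells were seeded 18 h, dye-loaded 1 h at 37 C and given compound for 5 min at RT, then acetylcholine was added at 50nM. FDSS fluorescence was read 3 min; 15 concentrations, three runs.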
# [12] = biological target: Muscarinic acetylcholine receptor M1 (Homo sapiens) (UniProt P11229); assay: Cholinergic receptor muscarinic 1 (CHRM1) small molecule agonists, cell-based qHTS assay (AID 1963589); also: nearly all actives have a fitted effect of over 35% in size
# Summary of the method: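 CHO cells stably expressing human CHRM1, seeded 18 h at 37 C/5% CO2, dye-loaded 1 h at 37 C, then given compound in agonist mode; intracellular calcium fluorescence read kinetically at 1 s intervals. Fifteen concentrations, three independent runs.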
# [13] = cAMP Responsive Elements (CRE) small molecule agonists, cell-based qHTS assay (AID 1963590)
# Summary of the method: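 CRE-bla HEK 293T cells in DMEM with 10% dialyzed FBS, NEAA, pyruvate and 25 mM HEPES were plated 18 h at 37 C/5% CO2, then exposed to compounds in DMSO for 3 h before LiveBLAzer B/G FRET substrate addition.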
# [14] = cAMP Responsive Elements (CRE) small molecule antagonists, cell-based qHTS assay (AID 1963591; active = well fitted inhibition curve with a large enough effect in the signal ratio in the repeat runs, not every such curve was filed as active; the % refers to the signal ratio)
# Summary of the method: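 CRE-bla HEK293T cells were plated 18 h at 37 °C/5% CO2, pinned with compound in DMSO, then stimulated with NKH477 at 0.25 uM final for 3 h. LiveBLAzer B/G FRET substrate was added and plates incubated 2 h at room temperature.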
# [15] = biological target: Beta-2 adrenergic receptor (Homo sapiens) (UniProt P07550); assay: Adrenergic beta2 receptor (ADRB2) small molecule antagonists, cell-based qHTS assay (AID 1963592); also: nearly all actives have a fitted effect of over 50% in size; also: potency is read from the fitted curve at half-maximal effect
# Beta-2 adrenergic receptor (Homo sapiens), sequence (P07550 whole entry, looked up): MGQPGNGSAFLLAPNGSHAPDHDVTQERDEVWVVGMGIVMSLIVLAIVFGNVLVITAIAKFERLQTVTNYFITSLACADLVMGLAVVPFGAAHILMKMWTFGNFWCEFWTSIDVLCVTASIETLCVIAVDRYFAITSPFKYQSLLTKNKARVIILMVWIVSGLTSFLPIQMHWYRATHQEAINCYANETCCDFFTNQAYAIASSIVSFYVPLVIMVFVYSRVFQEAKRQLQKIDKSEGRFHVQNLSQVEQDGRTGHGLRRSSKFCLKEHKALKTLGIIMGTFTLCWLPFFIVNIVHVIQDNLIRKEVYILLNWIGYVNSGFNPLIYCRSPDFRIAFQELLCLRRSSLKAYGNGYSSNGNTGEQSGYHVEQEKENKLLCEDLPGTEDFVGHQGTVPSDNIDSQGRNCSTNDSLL
# Summary of the method: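 Cells (CHO, stable ADRB2 overexpression) incubated 18-20hr at 37C; compounds added from DMSO; agonist mix (1nM isoproterenol, 100uM IBMX, 25uM Ro-20-1724) added; 0.5hr RT; d2-cAMP and anti-cAMP-cryptate added; 1hr RT; 665/615 nm read.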
# [16] = biological target: Beta-2 adrenergic receptor (Homo sapiens) (UniProt P07550); assay: Adrenergic beta2 receptor (ADRB2) small molecule agonists, cell-based qHTS assay (AID 1963593);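 also: CHO cells stably overexpressing human ADRB2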
# Summary of the method: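 CHO cells stably over-expressing ADRB2 were plated overnight at 37C, then dosed with compounds plus a stimulation mix containing 100uM IBMX and 25uM Ro-20-1724 for 0.5hr at room temperature. cAMP was measured by HTRF competition, 1hr.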
# [17] = biological target: D(2) dopamine receptor (Homo sapiens) (UniProt P14416); assay: Dopamine D2 receptor (DRD2) small molecule agonists, cell-based qHTS assay (AID 1963594); also: nearly all actives have a fitted effect of over 35% in size
# D(2) dopamine receptor (Homo sapiens), sequence (P14416 whole entry, looked up): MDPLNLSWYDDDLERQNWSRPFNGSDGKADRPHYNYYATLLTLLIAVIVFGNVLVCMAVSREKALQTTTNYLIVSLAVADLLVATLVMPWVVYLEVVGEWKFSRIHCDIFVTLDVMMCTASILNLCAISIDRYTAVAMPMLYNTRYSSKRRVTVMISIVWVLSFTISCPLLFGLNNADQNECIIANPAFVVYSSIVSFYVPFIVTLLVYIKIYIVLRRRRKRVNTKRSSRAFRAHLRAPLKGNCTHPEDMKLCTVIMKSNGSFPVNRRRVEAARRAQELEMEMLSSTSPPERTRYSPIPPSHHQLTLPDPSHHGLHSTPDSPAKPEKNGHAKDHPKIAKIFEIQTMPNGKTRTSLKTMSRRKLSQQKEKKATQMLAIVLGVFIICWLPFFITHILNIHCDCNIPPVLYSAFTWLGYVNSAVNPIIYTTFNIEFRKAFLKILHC
# Summary of the method: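 HEK293 cells stably expressing human DRD2, pre-treated with PDE inhibitor Ro20-1724 (0.1 mM final) and compound 10 min at room temperature, then stimulated with NKH477 (200nM […]) for 30 min. cAMP read by HTRF (665/620 nm).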
# [18] = biological target: D(2) dopamine receptor (Homo sapiens) (UniProt P14416); assay: Dopamine D2 receptor (DRD2) small molecule antagonists, cell-based qHTS assay (AID 1963595; active = well fitted inhibition curve with a large enough effect in the signal ratio in the repeat runs, with a control signal flat; the % refers to the signal ratio; also: potency is read from the fitted curve at half-maximal effect)
# Summary of the method: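 HEK293 cells stably expressing DRD2 were preincubated with 0.1 mM Ro20-1724, then with compound for 10 min at room temperature. Cells were stimulated with 200 nM NKH477 plus 12 nM quinpirole for 30 min, and cAMP was read by HTRF.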
# [19] = biological target: 5-hydroxytryptamine receptor 2A (Homo sapiens) (UniProt P28223); assay: 5-hydroxytryptamine receptor 2A (HTR2A) small molecule agonists, cell-based qHTS assay (AID 1963587); also: nearly all actives have a fitted effect of over 30% in size
# Summary of the method: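 CHO cells stably expressing human HTR2A, plated 18 h, loaded with calcium dye 1 h at 37 C. Agonist mode: compounds added and intracellular calcium fluorescence recorded kinetically for 2 min at 1 sec intervals.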
SMILES,Potency [1],Potency [2],Potency [3],Potency [4],Potency [5],Potency [6],Potency [7],Potency [8],Potency [9],Potency [10],Potency [11],Potency [12],Potency [13],Potency [14],Potency [15],Potency [16],Potency [17],Potency [18],Potency [19]
CCCn1cc[n+](C)c1C,inactive,inactive,inactive,inactive,inactive,inactive,inactive,inactive,inactive,inactive,inactive,inactive,inactive,inactive,inactive,inactive,inactive,inactive,
COc1cc([C@@H]2c3cc4c(cc3[C@@H](O[C@@H]3O[C@@H]5CO[C@@H](C)O[C@H]5[C@H](O)[C@H]3O)[C@H]3COC(=O)[C@H]23)OCO4)cc(OC)c1O,inactive,inactive,inactive,inactive,inactive,inactive,inactive,inactive,1.14 µM (active),,,,inactive,,inactive,inactive,inactive,inactive,
CC[N+](CC)(CC)CCOc1ccc(/C=C/c2ccccc2)cc1,inactive,inactive,inactive,inactive,inactive,inactive,inactive,,inactive,18.3 µM (active),1.16 µM (active),inactive,inactive,inactive,inactive,,,,inactive
Cc1cc2c(cc1C(F)(F)F)N(C(=O)Nc1ccc(Oc3cccnc3C)nc1)CC2,inactive,inactive,inactive,inactive,inactive,inactive,inactive,inactive,,,inactive,inactive,,,27.7 µM (active),,inactive,6.2 µM (active),inactive
O=C(O)COc1nn(Cc2ccccc2)c2ccccc12,inactive,inactive,inactive,inactive,inactive,inactive,inactive,inactive,inactive,inactive,,inactive,,,inactive,inactive,inactive,inactive,inactive
CCCCO,inactive,inactive,inactive,inactive,,inactive,inactive,inactive,,inactive,inactive,inactive,inactive,inactive,,,inactive,,inactive
C=C1CC[C@H](O)CC1=C/C=C1\CCC[C@]2(C)[C@@H]([C@H](C)/C=C/[C@H](C)C(C)C)CC[C@@H]12,inactive,inactive,inactive,inactive,,inactive,inactive,inactive,,,,,,,inactive,inactive,inactive,inactive,
CCCCCCCC/C=C/CCCOC(C)=O,inactive,inactive,inactive,inactive,,,inactive,inactive,,inactive,inactive,inactive,inactive,inactive,inactive,,inactive,inactive,inactive
c1ccc2sc(SN(C3CCCCC3)C3CCCCC3)nc2c1,inactive,inactive,inactive,,,inactive,inactive,inactive,,inactive,inactive,inactive,inactive,inactive,,inactive,inactive,inactive,inactive
CC(=O)Nc1ccc(S(=O)(=O)Nc2ccc([N+](=O)[O-])cc2)cc1,inactive,inactive,inactive,,inactive,inactive,inactive,inactive,inactive,inactive,inactive,inactive,inactive,inactive,inactive,inactive,inactive,inactive,inactive
O=C(O)c1ccc2cc(C(=O)O)ccc2c1,inactive,inactive,inactive,,,inactive,inactive,inactive,,,,inactive,inactive,inactive,inactive,inactive,inactive,,inactive
COCCOC,inactive,inactive,inactive,,,,inactive,2.75 µM (active),,inactive,inactive,inactive,inactive,,inactive,,inactive,inactive,inactive
c1ccc(-c2ccccc2-c2ccccc2)cc1,inactive,inactive,inactive,,inactive,,,,inactive,inactive,inactive,inactive,,inactive,inactive,inactive,inactive,inactive,inactive
O=C(N[C@H](CO)[C@H](O)c1ccc([N+](=O)[O-])cc1)C(Cl)Cl,inactive,inactive,inactive,,inactive,,inactive,inactive,,,,,inactive,,inactive,,,inactive,
